These results are taken from PubChem BioAssay AID686979 (National Center for Advancing Translational Sciences (NCATS), 2013).

The campaign covered roughly 420,000 compounds. About 50,000 (12%) were called active. Entries that show only a call come without a potency. About 26% were inconclusive and are not listed. Calls come from the whole dose curve; as a rule, active = well fitted inhibition curve with a large enough effect; inconclusive = small, poorly fitted or top-dose-only effect; inactive = flat fitted curve, though single readings scatter. For the sample, actives were picked, then their nearest neighbours and some compounds at random.
Potency is the fitted concentration of half-maximal effect.

The nature of the test: qHTS for Inhibitors of human tyrosyl-DNA phosphodiesterase 1 (TDP1): qHTS in cells in presence of CPT. Note: nearly all actives have a fitted effect of over 55% in size. Conditions: chicken DT40 Tdp1-/-;hTDP1 cells + 20 nM CPT, ATP luminescence, 48 h; series mostly up to 46.2 µM. The essentials: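 Chicken DT40 Tdp1-/- cells complemented with human TDP1, 400 cells/well, exposed to compounds plus 20 nM camptothecin for at least 48 h at 37 C; viability read as ATP content by CellTiter-Glo luminescence.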
(In general: qHTS replaces the single test concentration by a dilution series.)
Turning to `CCOC(=O)c1cccc(NC(=O)CCn2nnc3ccccc32)c1`, the Potency entry was “inactive”. For `COc1ccc(NC(=O)C(C)N2c3cccc4cccc(c34)S2(=O)=O)c(OC)c1` (configuration not stated) the value was “inactive”. For `CCCCc1nn2c(=O)cc(COC(=O)c3ccccc3NC(=O)C(C)(C)C)nc2s1` the value was “inactive”. For `CCOc1ccc(CCNC(=O)c2ccc3c(c2)sc2nc(-c4ccc(F)cc4)cn23)cc1OCC` the value was 7.31 µM (active); for `Cn1cncc1COC(=O)c1ccc(Cl)cc1`, “inactive”; for `CCOc1ccc(S(=O)(=O)NCCC(=O)NNC(=O)c2ccc(F)cc2)cc1`, “inactive”. For `CC(=O)Nc1ccc(Nc2c3ccccc3nc3ccccc23)cc1`, the Potency is 0.326 µM (active).

Take `Cc1cc(F)ccc1S(=O)(=O)Nc1ccc(C(=O)N(C)Cc2ccco2)cc1`: the Potency entry was “inactive”. Turning to `O=c1nc(NO)ccn1C1CCCO1` (configuration not stated), the Potency result was “inactive”. For `CN(C)c1ccc(C(CC(=O)O)C(=O)O)cc1` (configuration not stated) the value was “inactive”; for `CCCCC(c1nnnn1CS(=O)(=O)c1ccc(C)cc1)N1CCC(C(N)=O)CC1` (configuration not stated), “inactive”; for `C/C(=N\NC(=O)c1cc(-c2ccc(O)cc2)nc2ccccc12)c1cccnc1`, 20.6 µM (active). Take `O=C(CC1C(=O)NCCN1CC(c1ccccc1)c1ccccc1)NCCc1cn[nH]c1` (configuration not stated): the Potency result was “inactive”. As for `COc1ccc(C(=O)NC2CCN(C(=S)NCCc3ccccc3)CC2)cc1`, the Potency result was “inactive”. As for `CCc1cc(-c2nnc(SCC(=O)NC3CC3)n2C)cs1`, the entry is “inactive”; as for `Cc1ccc(OCCC(=O)Nc2ccc(S(=O)(=O)Nc3nccs3)cc2)cc1`, “inactive”. For `CCOC(=O)c1ccc(NC(=O)CCS(=O)(=O)c2ccc3c(c2)oc(=O)n3C)cc1` the value was “inactive”; for `CCOCCc1nn2c(=O)cc(COC(=O)CNC(=O)c3ccc(C(C)(C)C)cc3)nc2s1`, 16.4 µM (active); for `COc1cccc(N(CC(=O)N2CCc3ccccc3C2)S(C)(=O)=O)c1`, “inactive”. `O=C(NCCCN1CCOCC1)c1ccc(N2CCCC2)c([N+](=O)[O-])c1`: the Potency result was “inactive”. As for `CC(C)(C)c1ccc(C(=O)NCCn2c(N)c(C#N)c3nc4ccccc4nc32)cc1`, the figure is 23.1 µM (active). As to `O=C(Nc1nccs1)C1CCN(S(=O)(=O)c2ccc(Cl)c(C(F)(F)F)c2)CC1`, the Potency entry was “inactive”. For `CCCCn1nnnc1C1(C)CCC(=O)N1Cc1ccc(OC)c(OC)c1` (configuration not stated) the value was “inactive”; for `Cn1c(=O)c2ccccc2n(CC(=O)Nc2ccc3c(c2)OCCO3)c1=O`, “inactive”; for `CCN1C(=O)[C@H]2[C@@H](c3ccc(C(F)(F)F)cc3)N[C@]3(CCCN(Cc4ccc(Br)cc4)C3=O)[C@H]2C1=O`, 13 µM (active). For `COC(=O)c1cc(C(=O)N(Cc2ccccc2)c2ccccn2)cc([N+](=O)[O-])c1`, the Potency result was “inactive”. For `O=C(c1cc(C(=O)N2CCN(c3ccc(F)cc3)CC2)cc([N+](=O)[O-])c1)N1CCN(c2ccc(F)cc2)CC1` the value was 8.2 µM (active); for `Cc1cccc(-n2cc(CN3CCN(C(=O)c4ncn[nH]4)CC3)c(-c3cccc(F)c3)n2)c1`, “inactive”; for `Cn1cc(CN2CCCCC2c2ccccn2)c(-c2ccc3c(c2)OCCO3)n1` (configuration not stated), “inactive”. For `COc1cc2nc(Cl)nc(NC3CC3)c2cc1OC` the value was 14.1 µM (active). For `O=C1CN(C(=O)c2cc(F)cc(F)c2)c2ccccc2N1` the value was “inactive”; for `Cc1cc(=O)oc2cc(OCC(=O)N3CCN(c4ccc(F)cc4)CC3)c(Cl)cc12`, “inactive”. As for `O=C(CN1CCN(S(=O)(=O)/C=C/c2ccccc2)CC1)Nc1ccc(N2CCOCC2)cc1`, the Potency entry was “inactive”. Regarding `CN(CC(=O)NC1CCCC1)S(=O)(=O)c1cnc[nH]1`, the Potency result was “inactive”. As for `O=C(OCCN1C(=O)c2ccccc2C1=O)[C@@H]1CC(O)CN1S(=O)(=O)c1ccccc1[N+](=O)[O-]` (some centres not stated), the entry is “inactive”; as for `Cc1cnc(C(=O)N2CCCC(N3CCN(c4ccccc4F)CC3)C2)cn1` (configuration not stated), “inactive”. For `CC(C)(C)c1cc(=O)n2c(nc3ccccc32)[nH]1` the value was “inactive”; for `COc1ccccc1NC(=O)C1=C(C)Nc2nc3ccccc3n2C1c1cccs1` (configuration not stated), 4.11 µM (active); for `CCOc1ccc(-c2cc3nc(C4CCN(C(=O)OC(C)(C)C)CC4)c(C(=O)Nc4cccc(CC)c4)cn3n2)cc1`, 23.1 µM (active). As for `CNc1ncnc2ccc(-c3cccc(NS(C)(=O)=O)c3)cc12`, the figure is 11.6 µM (active). Regarding `CCOC(=O)C1CCCN(C(=O)CN(c2ccc(OC)cc2)S(=O)(=O)c2c(C)noc2C)C1` (configuration not stated), the Potency result is “inactive”. In the case of `CCOC(=O)c1[nH]c(C)c(C(=O)OCC(=O)N2c3ccccc3CC2C)c1C` (configuration not stated), the Potency entry is “inactive”. As for `C=CCN1CN(S(=O)(=O)c2ccc(OC)cc2)c2nc3ccccc3nc21`, the entry is “inactive”; as for `O=C(c1ccncc1)N1CCC2(CCCN(C(c3ccccc3)c3ccccc3)C2)CC1`, 16.4 µM (active); as for `COc1ccccc1-n1c(-c2cc(-c3ccco3)[nH]n2)n[nH]c1=S`, “inactive”. As for `FC(F)(F)c1ccc2c3n(nc2c1)CCN=C3c1ccc(Cl)cc1`, the Potency result is “inactive”. As for `CC(C)[C@@H]1NC(=O)[C@H](Cc2ccccc2)NC(=O)[C@@H](CC(=O)O)NC(=O)CNC(=O)[C@H](CCCNC(=N)N)NC1=O`, the Potency entry was “inactive”. As for `Cc1ccc(S(=O)(=O)N2CCC(Oc3ccc(-n4cnnn4)cc3)CC2)cc1`, the entry is “inactive”. For `CC(C)CNc1ncnc2c1nnn2C` the value was “inactive”. As for `O=C1c2ccccc2C(Nc2ccc3c(c2)OCCO3)N1Cc1ccco1` (configuration not stated), the figure is 20.6 µM (active); as for `O=C(c1ccco1)N1CCN(C(=O)c2cc(-c3ccccc3F)no2)CC1`, “inactive”; as for `O=c1c2ccccc2ncn1/N=C/c1ccccc1`, “inactive”.

For the compound `O=C(COc1ccc(Cl)cc1)Nc1ccc2oc(=O)ccc2c1`, the Potency result was “inactive”. For `O=C1CCCCC1Sc1ccc(Cl)cc1[N+](=O)[O-]` (configuration not stated) the value was “inactive”; for `O=C(CN1CCCCC1)NC(=O)Nc1ccccc1F`, “inactive”.

On to `CNC(=O)C(NC(=O)c1ccccc1)=C(C)C`, for which the Potency result was “inactive”. As for `CCn1c(SC)nc(O)c(C(c2ccc(OC)c(O)c2)c2c(O)nc(SC)n(CC)c2=O)c1=O`, the entry is “inactive”; as for `CC(Oc1cccc(NC(=O)c2cccs2)c1)C(=O)c1ccccc1` (configuration not stated), “inactive”.

In the case of `C/C=C/C(=O)OCC(=O)Nc1ccc(F)cc1Cl`, the Potency result is “inactive”. For `N=c1n(CCc2ccccc2)c2ccccc2n1Cc1ccccc1F` the value was 7.31 µM (active); for `CN(CC(=O)NCCc1ccc(S(N)(=O)=O)cc1)CC(=O)Nc1ccc(Cl)cc1`, “inactive”. `O=C(NCCCN1CCCCC1)c1ccc2c(c1)NC(=O)C(N1CCOCC1)S2` (configuration not stated): the Potency entry is “inactive”. As for `CCOC(=O)c1cnc(-c2ccccc2)nc1Oc1ccc(C)cc1`, the entry is “inactive”; as for `O=C(Cc1ccc([N+](=O)[O-])cc1)N/N=C/c1ccco1`, “inactive”; as for `COc1ccc(-n2nnnc2SCC(=O)Nc2ccccc2)cc1`, “inactive”. As for `CSc1ccccc1NC(=O)COC(=O)CCCOc1ccc(C)cc1`, the entry is “inactive”; as for `CCCCN1CC(c2nc3ccccc3n2CCCCOc2ccc(C)cc2C)CC1=O` (configuration not stated), 7.31 µM (active); as for `C=CCN1CCN(c2ccncc2S(=O)(=O)N2CCN(C)CC2)CC1`, “inactive”.

As to `CSc1nc2ccc(S(=O)(=O)N3CCc4ccccc43)cc2s1`, the Potency was 16.4 µM (active).

For `CC(C)NC(=O)c1nn(-c2ccccc2F)nc1CO`, the Potency entry was “inactive”. As for `CCOc1cc(S(=O)(=O)NCc2ccc3c(c2)OCO3)ccc1F`, the entry is “inactive”.

On to `COc1cc(OC)c(C2=NOC(C(=O)Nc3c(C)n(C)n(-c4ccccc4)c3=O)C2)cc1Cl` (configuration not stated), for which the Potency entry was “inactive”. Regarding `COc1ccccc1N(C)S(=O)(=O)c1ccc(Cl)c(C(=O)N2CCC(C(N)=O)CC2)c1`, the Potency entry was “inactive”. For the compound `COc1ccc(-n2nc(C(=O)NCCc3ccc(Cl)cc3)c3c4ccccc4n(C)c3c2=O)cc1Cl`, the Potency was 3.66 µM (active). As for `Cc1ccc(S(=O)(=O)N2CCCCC2)cc1NC(=O)[C@@H]1CCCN1C(=O)c1cccs1`, the entry is “inactive”. For `Cc1nnc(NCCO)c2ccccc12` the value was “inactive”. In the case of `CCc1ccccc1NC(=O)CCOc1ccccc1`, the Potency entry was “inactive”. Take `CO[C@H]1[C@@H](O)[C@H](N)[C@@H](O[C@H]2O[C@H]([C@H](C)N)CC[C@H]2N)[C@H](O)[C@@H]1N(C)C(=O)CN`: the Potency result is “inactive”. For the compound `COc1ccc(C)cc1NC(=O)NCCCCc1ccccc1`, the Potency result is “inactive”.

Turning to `OCCN1CCN(c2ncnc3c2ncn3[C@H]2CN(Cc3ccco3)C[C@@H](CO)O2)CC1`, the Potency entry is “inactive”.

Consider `Cc1ccc(CN(CC(=O)NCC2CCCO2)S(=O)(=O)c2ccc(C)cc2)cc1` (configuration not stated), for which the Potency result is “inactive”. For `CCn1cc(C(=O)NCC(=O)NC(C)(C)CO)c(=O)c2cc3c(cc21)OCO3`, the Potency entry is “inactive”. For `CCCCNC(=O)Nc1c(C)cc(SC#N)cc1C` the value was 18.4 µM (active); for `N/C(=N\OC(=O)/C=C/c1ccccc1)c1ccc(Br)cc1`, “inactive”.

On to `COc1c(C)cc(C(O)c2ncc(-c3cccc(C(F)(F)F)c3)[nH]2)cc1C` (configuration not stated), for which the Potency is 23.1 µM (active). As for `Cc1cccc2cc(CN(Cc3cccs3)C(c3nnnn3C3CCCC3)C(C)C)c(=O)[nH]c12` (configuration not stated), the entry is “inactive”; as for `O=C(CNC(=O)OCc1ccccc1)NC1CCCCNC1=O` (configuration not stated), “inactive”. For `COc1ccc([C@@H]2[C@@H]3C(=O)N(C(C)(C)C)C(=O)[C@@H]3[C@]3(Cc4ccccc4)C(=O)N(c4cccc(Br)c4)C(=O)N23)cc1` the value was “inactive”; for `COCCNC(=O)c1onc(CSc2cccc(C)c2)c1C(=O)O`, “inactive”; for `COc1cc(OC)c(OC)cc1/C=N/Nc1ncnc2c1[nH]c1ccc(C)cc12`, “inactive”.

Regarding `O=c1[nH]c(/C=C/c2cccc(Br)c2)nc2ccccc12`, the Potency entry is “inactive”. As for `CCOC(=O)N1CCN(Cc2nc3cc(NC(C)=O)ccc3n2C)CC1`, the Potency result is “inactive”. As for `Cc1ccc(S(=O)(=O)N2C[C@]3(O)C[C@@H]4C(=O)N(c5ccccc5)C(=O)[C@@H]4C[C@]3(OC(=O)NC3CC3)C2)cc1`, the entry is “inactive”; as for `CCC(CC)c1nnc(NC(=O)C2=COCCO2)s1`, “inactive”. For `COc1cccc(OCCn2c(-c3ccc(Br)cc3)nc3ccccc3c2=O)c1` the value was “inactive”. For the compound `COc1ccc(OCCCn2cccc2/C=C2/C(=N)N3OC(C)=CC3=NC2=O)cc1`, the Potency was 18.4 µM (active). For `Cc1cc(Nc2ccc(N3CCOCC3)cc2)c2cccc(C)c2n1` the value was “inactive”; for `Cn1c2ccccc2c(=O)c2c(=O)n(Cc3ccco3)c(COc3ccccc3)nc21`, 18.4 µM (active); for `S=C(Nc1cccc(Br)c1)N1CCn2cccc2C1c1cccnc1` (configuration not stated), “inactive”. As for `CCOc1ccccc1NC(=O)NC1CCCCCCC1`, the Potency entry is “inactive”. As for `CC(=O)c1ccc(NC(=O)C(C)NCc2ccc(Cl)cc2)cc1` (configuration not stated), the entry is “inactive”; as for `CCCOc1ccc(C(=O)NCCc2ccccc2)cc1`, “inactive”.
